The whole screen tested about 310,000 compounds, of which about 1,200 (0.39%) were called active. No rule for the calls is given here. Not all results are given here. Measured potencies and affinities stand elsewhere.
What follows are compounds tested against Large T antigen (Simian virus 40) (UniProt P03070) (assay: TAg ATPase/helicase activity blockers – biochemical (AID 1903)). Details: SV40 large T antigen ATPase/helicase inhibition assay; at 20 µM; stronger effect = higher value.
Chain of Large T antigen (Simian virus 40) (P03070 whole entry, looked up): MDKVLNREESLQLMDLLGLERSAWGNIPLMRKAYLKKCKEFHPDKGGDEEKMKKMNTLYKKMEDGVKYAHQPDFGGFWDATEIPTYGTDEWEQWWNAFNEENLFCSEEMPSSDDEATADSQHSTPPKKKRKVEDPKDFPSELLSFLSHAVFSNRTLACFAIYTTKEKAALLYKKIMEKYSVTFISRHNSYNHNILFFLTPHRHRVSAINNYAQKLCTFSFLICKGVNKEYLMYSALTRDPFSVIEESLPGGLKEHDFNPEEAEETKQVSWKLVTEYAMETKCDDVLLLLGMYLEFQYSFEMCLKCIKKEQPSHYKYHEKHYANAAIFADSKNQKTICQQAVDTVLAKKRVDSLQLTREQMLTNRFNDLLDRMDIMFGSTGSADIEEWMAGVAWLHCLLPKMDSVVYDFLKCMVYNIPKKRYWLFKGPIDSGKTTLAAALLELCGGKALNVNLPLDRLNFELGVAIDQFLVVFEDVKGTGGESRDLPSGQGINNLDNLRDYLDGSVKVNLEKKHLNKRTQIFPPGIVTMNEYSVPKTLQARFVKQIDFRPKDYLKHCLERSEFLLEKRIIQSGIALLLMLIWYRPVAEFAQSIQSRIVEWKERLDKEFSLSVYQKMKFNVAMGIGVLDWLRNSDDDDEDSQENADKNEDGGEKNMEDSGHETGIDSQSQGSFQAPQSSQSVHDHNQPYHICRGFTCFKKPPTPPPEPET

inhibition, inactive:
COc1ccc(OC)c(CC(=O)NC(c2ccccc2)c2ccccc2)c1 5.47%
O=C(N=Nc1c(O)[nH]c2ccccc12)c1cc(-c2ccc(F)cc2)n[nH]1 7.92%
O=C(c1ccncc1)N1CCN(C(=O)c2ccco2)CC1 6.56%
O=S(Cc1cc(Oc2ccccc2)nc(-c2ccccc2)n1)c1ccccc1 (stereo not given) 16.4%
CN1CCN(c2ccc(CNC(=O)c3ccco3)cc2)CC1 9.25%
O=C(CCCN1C(=O)CSc2ncccc21)N1CCN(Cc2ccccc2)CC1 -0.33%
COc1cccc(N/C(SCc2ccccc2F)=C(/C#N)C(=O)NCc2cccs2)c1 2.65%
Cc1ccc2[nH]c(=O)c(CN(Cc3ccccc3)C(=S)NCCCN(C)C)cc2c1 2.51%
NC(=O)c1cc(N)ccc1N1CCCC1 18.4%
NC(=O)c1cc(N)ccc1N1CCCCC1 36%
COc1ccc(N(CC(=O)N2CCCC2)S(=O)(=O)c2ccc(NC(C)=O)cc2)cc1 -2.23%
O=C(CCc1ccccc1)Nc1nc2nc(-c3ccccc3)cc(=O)n2[nH]1 -26.7%
C/C(O)=C(/C#N)c1nc2ccccc2[nH]1 7.8%
C/C(O)=C(\C#N)c1nc2ccccc2[nH]1 1.46%
O=S(=O)(c1cc(-c2nnc(-c3ccc(Br)cc3)o2)ccc1Br)N1CCCCCC1 4.66%
O=C(Nc1ccc(Cl)cc1Cl)c1ccc(-c2ccccc2)cc1 3.2%
CN(C)c1nn(C(=O)Nc2cccc(C(F)(F)F)c2)cc1-c1ccccc1 23.9%
CN1CCN(S(=O)(=O)c2cnccc2N2CCN(c3cccc(Cl)c3)CC2)CC1 25%
Cc1c(C(=O)/C=C/N(C)C)nnn1-c1ccc(F)c(Cl)c1 10.7%
CC(NS(=O)(=O)c1ccc(Br)cc1)C(N)=O (stereo not given) 3.6%
COc1ccc(/C=N/NC(=O)c2cccc(Br)c2)cc1CN1CCOCC1 4.55%
COc1ccc(/C=N/NC(=O)c2ccc(N)cc2)cc1Cn1cc([N+](=O)[O-])cn1 -3.89%
COc1ccc(/C=N/NC(=O)c2ccccc2O)cc1Cn1cc([N+](=O)[O-])cn1 12.7%
COc1cc(/C=N\NC(=O)c2ccc(Cn3cc(Br)c([N+](=O)[O-])n3)o2)cc(OC)c1O 32.8%
Cc1c(Cl)c([N+](=O)[O-])nn1Cc1ccc(C(=O)N/N=C\c2ccccn2)o1 6.44%
COc1ccc(/C=N/NC(=O)c2ccncc2)cc1CN1CCOCC1 14.2%
Cc1c(Cl)c([N+](=O)[O-])nn1Cc1ccc(C(=O)N/N=C\c2cccc(Br)c2)o1 -0.98%
COc1ccc(/C=N/NC(=O)c2ccc(Cn3cc([N+](=O)[O-])cn3)o2)cc1O 17.9%
Cc1ccc([N+](=O)[O-])c(C(=O)N/N=C/c2cccnc2)c1 13.6%
O=[N+]([O-])c1cccc(/C=N/N2CCN(Cc3ccccc3)CC2)c1 16.1%
CN1CCOc2ccc(S(=O)(=O)NCCc3ccc(Cl)cc3)cc21 4.83%
CC(Oc1ccc(Br)cc1)C(=O)NCC(c1cccs1)N1CCOCC1 (stereo not given) 0.98%
O=C(NNc1ccc([N+](=O)[O-])cc1)C1C2CCCCC21 (stereo not given) 2.05%
CC1CCN(S(=O)(=O)c2cccc(C(=O)N(Cc3ccccc3)c3ccccn3)c2)CC1 6.8%
CN(C)/C=C(\C#N)C(=O)Nc1ccc(F)cc1 -1.08%
CN(C)/C=C(\C#N)C(=O)Nc1ccc(F)c(Cl)c1 14.7%
COc1ccc(C)cc1NC(=O)c1ccc2c(O)c(S(=O)(=O)c3ccccc3)c(=O)[nH]c2c1 13.8%
CC(C)(C)c1ccc(OCC(O)CSc2ncn[nH]2)cc1 (stereo not given) 3.06%
COc1ccc2c(c1)C(=O)CC(c1ccccc1F)O2 (stereo not given) 15.3%
COc1ccc2c(c1)C(=O)c1ccccc1CO2 10.1%
O=C1C2C3C=CC(CO)(O3)C2C(=O)N1c1ccccc1-c1ccccc1 (stereo not given) 13.7%
CCN(CC)C(=O)c1c(-c2ccccc2)oc2ccc(O)cc12 13.9%
O=C(O)c1c(-c2ccccc2)oc2ccc(O)cc12 15%
CCn1c(=O)n(CC)c2cc(S(N)(=O)=O)ccc21 3.97%
CCn1c(=O)n(CC)c2cc([N+](=O)[O-])ccc21 -2.72%
O=C(COc1ccccc1Cl)NCc1nc(-c2ccccc2)no1 10.2%
COc1ccc(Nc2nc(N)c([N+](=O)[O-])c(N3CCOCC3)n2)cc1 10.9%
Cc1ccc(Nc2nc(N)c([N+](=O)[O-])c(N3CCOCC3)n2)cc1 9.48%
Cc1cc(/C=C(\C#N)C(=O)O)c(C)n1C1CC1 11.4%
O=C(N/N=C/c1ccc(OCc2ccc(F)cc2)cc1)c1ccccc1 1.09%
Cc1cc(C)c2c(=O)n(CC(=O)N3CCC(Cc4ccccc4)CC3)sc2n1 3.6%
Cc1cccc(N2CCN(C(=O)Cn3nc(C)n4cccc4c3=O)CC2C)c1 (stereo not given) 8.5%
Cc1nn(CC(=O)N2CCC(N3CCCCC3)CC2)c(=O)c2c1sc1ccccc12 17.6%
CCOC(=O)C1CCCN(C(=O)Cn2sc3nc(C)cc(C)c3c2=O)C1 (stereo not given) 73.4%
CN1CCN(c2ccc(Cl)cc2NC(=O)c2ccc(=O)n(C)n2)CC1 22.8%
CC(C)c1ccc2[nH]c(O)c(N=NC(=O)c3cccc(S(=O)(=O)Nc4ccccc4Cl)c3)c2c1 -4.52%
COc1ccccc1C(=O)NNC(=O)c1sccc1-n1cccc1 8.72%
CCN(CC)CCN1c2ccccc2Sc2ccccc21 34.5%
CN(C)CCCN1c2ccccc2Sc2ccccc21 33%
CCCCN(C(=O)c1ccc([N+](=O)[O-])o1)c1c(N)n(CC(C)C)c(=O)[nH]c1=O 20.2%
COc1cccc(-c2cc(C(=O)Nc3cc(C)on3)no2)c1 3.2%
Cc1ccc2oc(=O)c3cnn(CC(=O)NCCCOC(C)C)c3c2c1 5.01%
CCOC(=O)Cc1csc(NC(=O)c2ccc3c(c2)OCO3)n1 -7.42%
NC1=NC(=O)/C(=C/c2cc(Br)c(O)c(Br)c2)S1 23.3%
COc1cc(/C=C2\SC(c3ccc(C)cc3)=NC2=O)cc(OC)c1OC 14.7%
COc1ccc(/C=C2\SC(c3ccc(C)cc3)=NC2=O)cc1OC 4.55%
COc1ccc(/C=C2/SC(c3ccc(C)cc3)=NC2=O)cc1OC 7.06%
O=C(Nc1ccc(CN2CCOCC2)cc1)c1ccc(Br)o1 4.15%
CCCc1nn(-c2cc(Cl)ccc2OC)c2c1C(=O)CC(C)(C)C2 2.88%
CCCC(=O)N(c1ccc2oc(=O)sc2c1)S(=O)(=O)c1cccs1 34.4%
CC(C)C(=O)N(c1ccc2oc(=O)sc2c1)S(=O)(=O)c1cccs1 22.8%
CC(=O)N(c1ccc2oc(=O)sc2c1)S(=O)(=O)c1ccc(C(=O)O)cc1 23.9%
CC(C)C(=O)N(c1ccc2oc(=O)sc2c1)S(=O)(=O)c1ccccc1 25.6%
Cc1ccsc1C(=O)OCC(=O)NCc1ccc2c(c1)OCO2 20.1%
O=C(O)C1CC=CCC1C(=O)N1CCCC1 (stereo not given) -0.98%
O=C1NC(=O)/C(=C\c2ccsc2)N1 2.09%
COCOc1cc(O)c2c(=O)c(OCOC)c(-c3ccc(OCOC)c(OCOC)c3)oc2c1 7.99%
COc1c(-c2ccc(O)c(O)c2)oc2cc(O)cc(O)c2c1=O 9.05%
CCn1c(SCC(=O)Nc2nccs2)nnc1-c1ccc(S(=O)(=O)N2CCCCCC2)cc1 -0.295%
Cc1ccc(S(=O)(=O)N2CCCC(C(=O)NCC3CCCO3)C2)cc1 (stereo not given) 3.23%
CN1CCN(S(=O)(=O)c2ccc(Cl)cc2)CC1 0.99%
CC1CN(S(=O)(=O)c2ccccc2)C(C)CN1S(=O)(=O)c1ccccc1 (stereo not given) 8.4%
Cc1ccc(S(=O)(=O)N2CCN(S(=O)(=O)c3ccccc3)C2)cc1 6.18%
O=S(=O)(c1ccc(Cl)cc1)N1CCCCCC1 20.7%
CCCN(CCC)C(=O)Cc1coc2ccc3ccccc3c12 3.36%
Cc1cc2cc(CNC(=O)Nc3ccccc3)ccc2n1C 4.59%
O=C1NCCN/C1=C\C(=O)c1ccc(Cl)cc1 12.3%
CCOc1ccc(NC(=O)COn2nnc3ccc(S(=O)(=O)N4CCOCC4)cc32)cc1 11.2%
COc1ccc(OC)c(-c2c3cc(O)c(=O)cc-3oc3cc(O)c(O)cc23)c1 73.4%
CCOc1ccccc1-c1c2cc(O)c(=O)cc-2oc2cc(O)c(O)cc12 15.8%
O=c1cc(-c2ccccc2[N+](=O)[O-])oc2ccccc12 1.45%
Cc1c2cc(O)c(=O)cc-2oc2cc(O)c(O)cc12 57.6%
CCOc1ccccc1NC(=O)CSc1nnc(CNC(=O)c2cc(OC)c(OC)c(OC)c2)o1 5.49%
COc1ccccc1CNC(c1ccccc1)c1ccccc1 21.1%
COc1ccc(C2NC(c3ccc(OC)c(OC)c3OC)C(C)C(=O)C2C)c(OC)c1OC (stereo not given) -0.23%

— PubChem BioAssay AID1903 (Southern Research Specialized Biocontainment Screening …, 2009)
